Experimental data reported in the OligoGym collection.
Note: reference of the scale not given here.

What follows are sequences tested against GALT (assay: pooled miR-30 sensor sort-seq; sequence = guide strand). Details: shRNA.
With TATCTGGCAGGAAACTGCTGGC the sensor-assay potency score (higher = more potent) was -0.854. Sequence AAAGAGGTTGTCATACTTGGTC has a sensor-assay potency score (higher = more potent) of -0.351. TGAATTTCCGGACAGTGGCAGA was tested, and the sensor-assay potency score (higher = more potent) was -0.779.

Each sequence was assayed against GAPDH in the same assay as above. Details: shRNA.
Sequence AATTCGTTGTCATACCAGGAAA has a sensor-assay potency score (higher = more potent) of -1.59. Work on TTGATGGCAACAATATCCACTT yielded a sensor-assay potency score (higher = more potent) of -0.344. With TATTGGAACATGTAAACCATGT the sensor-assay potency score (higher = more potent) was -0.597. ATTTCCATTGATGACAAGCTTC was tested, and the sensor-assay potency score (higher = more potent) was -1.07. In the case of ATTGATGACAAGCTTCCCGTTC, the sensor-assay potency score (higher = more potent) is reported as -0.354. TTCTCAGCCTTGACGGTGCCAT gave a sensor-assay potency score (higher = more potent) of -0.93. In the case of TCGCTGTTGAAGTCAGAGGAGA, the sensor-assay potency score (higher = more potent) is reported as -1.53. With ATTGATGGCAACAATATCCACT the sensor-assay potency score (higher = more potent) was -0.562. AACATGTAAACCATGTAGTTGA gave a sensor-assay potency score (higher = more potent) of -0.65. Sequence TTTTTCTAGACGGCAGGTCAGG has a sensor-assay potency score (higher = more potent) of -1.01. Work on TTGGAACATGTAAACCATGTAG yielded a sensor-assay potency score (higher = more potent) of -0.273. For TGTTGTCATACTTCTCATGGTT, the sensor-assay potency score (higher = more potent) was 0.0358. In the case of TAGTTGAGGTCAATGAAGGGGT, the sensor-assay potency score (higher = more potent) is reported as -0.233. TGAGCTTGACAAAGTGGTCGTT showed a sensor-assay potency score (higher = more potent) of 0.19. With TTGACAAAGTGGTCGTTGAGGG the sensor-assay potency score (higher = more potent) was -0.52. With TTGGCAGGTTTTTCTAGACGGC the sensor-assay potency score (higher = more potent) was -0.926. TTGATGACAAGCTTCCCGTTCT showed a sensor-assay potency score (higher = more potent) of 0.0762. Work on TAAACCATGTAGTTGAGGTCAA yielded a sensor-assay potency score (higher = more potent) of 0.434. ATGAGCTTGACAAAGTGGTCGT showed a sensor-assay potency score (higher = more potent) of 0.0447. TGGAACATGTAAACCATGTAGT was tested, and the sensor-assay potency score (higher = more potent) was -0.878. With ATATTGGAACATGTAAACCATG the sensor-assay potency score (higher = more potent) was -1.54. Sequence TTGAGGTCAATGAAGGGGTCAT has a sensor-assay potency score (higher = more potent) of -0.473. For TTGCTGTAGCCAAATTCGTTGT, the sensor-assay potency score (higher = more potent) was -1.2. TTGTCATGGATGACCTTGGCCA showed a sensor-assay potency score (higher = more potent) of -0.37.

What follows are sequences tested against GATA4 in the same assay as above. Details: shRNA.
TGACGGGAGACGCATAGCCTTG showed a sensor-assay potency score (higher = more potent) of -1.75. For TTCGTGTTGCAGAATCTCTGGC, the sensor-assay potency score (higher = more potent) was 0.947. Work on AACGTCTGGGACACGGAGCTGC yielded a sensor-assay potency score (higher = more potent) of 0.00321. With TTGATGCCGTTCATCTTGTGGT the sensor-assay potency score (higher = more potent) was -0.805. For TCGACTTCAAGTTTCTTCCCAG, the sensor-assay potency score (higher = more potent) was 0.0228. Sequence TTAGCAGTCGTCTTCTTTCCAG has a sensor-assay potency score (higher = more potent) of -0.572. Sequence TTGTTCTGGAGTCATTACCAGG has a sensor-assay potency score (higher = more potent) of -1.25. Work on TGACACACTCTCTGCCTTCTGA yielded a sensor-assay potency score (higher = more potent) of -0.406. GAAGTCGTCAAACATATCGAGA showed a sensor-assay potency score (higher = more potent) of -1.84. With TTTATTTTGAGAGATGTTGGAA the sensor-assay potency score (higher = more potent) was 0.35. Sequence TGGAGCTTCATGTAGAGGCCGC has a sensor-assay potency score (higher = more potent) of -0.527. TCGTCAAACATATCGAGATTGG gave a sensor-assay potency score (higher = more potent) of -0.878. For TTCTGAGAAGTCGTCAAACATA, the sensor-assay potency score (higher = more potent) was -1.72.
